Laboratory results as given in PubChem BioAssay.
For some assays here: Measured potencies and affinities stand elsewhere. Calls of active or inactive are those of the source. Unless noted, no rule for the calls is given here.

Legend:
[1] = antimalarial activity against Dd2 strain (AID 2302;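 active = growth inhibition above 50% at the single 2 µM test dose, taken to imply half-maximal potency below 2 µM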;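 also: 0% = DMSO untreated growth and 100% = chloroquine plus artemisinin killed control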); details: P. falciparum Dd2 in RBCs, LDH growth readout, 72 h; at 2 µM; active compounds read high
[2] = HepG2 cytotoxicity, primary screen, cytotoxicity control for P. falciparum antimalarial project, cell-based, ATP luminescence (AID 2303;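 active = inhibition above 50%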;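 also: 0% = DMSO wells and 100% = digitonin-killed cells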); details: HepG2 viability, 24-48 h, at 10 µM, active compounds read high
[3] = biological target: L-lactate dehydrogenase (Plasmodium falciparum (isolate CDC / Honduras)) (UniProt Q27743); test: PfLDH activity inhibition – cell lysate, 3D7 strain, counter-screen for P. falciparum growth inhibition project (AID 2304);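 also: 0% = vehicle and 100% = reference inhibitor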; details: P. falciparum 3D7 crude extract, LDH APAD/NBT absorbance; at 2 µM; active compounds read high
Chain of L-lactate dehydrogenase (Plasmodium falciparum (isolate CDC / Honduras)) (Q27743 whole entry, looked up): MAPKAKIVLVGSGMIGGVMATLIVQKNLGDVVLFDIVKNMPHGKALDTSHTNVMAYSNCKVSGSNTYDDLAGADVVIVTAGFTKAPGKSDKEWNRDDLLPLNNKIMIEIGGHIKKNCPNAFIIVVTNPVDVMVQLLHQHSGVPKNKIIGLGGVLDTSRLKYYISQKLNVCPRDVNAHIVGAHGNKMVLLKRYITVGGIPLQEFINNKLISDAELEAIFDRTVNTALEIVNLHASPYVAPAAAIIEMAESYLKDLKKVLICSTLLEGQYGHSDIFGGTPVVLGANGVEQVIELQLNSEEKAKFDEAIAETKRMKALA

[4] = inhibition of 3D7 malaria parasite growth – strain 3D7 (AID 2306);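 also: 0% = DMSO wells and 100% = chloroquine plus artemisinin control wells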; details: P. falciparum 3D7 erythrocytic growth, LDH absorbance, 72 h; at 2 µM; active compounds read high
[5] = biological target: Calcium-dependent protein kinase 1 (Plasmodium falciparum (isolate 3D7)) (UniProt P62344); test: PfCDPK1 kinase inhibitors, biochemical, TCAMS library (AID 1159585; cut-off not given, nearly all actives have IC50 up to about 0.98 µM;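 also: inhibitors leave more ATP so luminescence rises with inhibition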); details: recombinant PfCDPK1, Kinase-Glo ATP depletion luminescence
Chain of Calcium-dependent protein kinase 1 (Plasmodium falciparum (isolate 3D7)) (P62344 whole entry, looked up): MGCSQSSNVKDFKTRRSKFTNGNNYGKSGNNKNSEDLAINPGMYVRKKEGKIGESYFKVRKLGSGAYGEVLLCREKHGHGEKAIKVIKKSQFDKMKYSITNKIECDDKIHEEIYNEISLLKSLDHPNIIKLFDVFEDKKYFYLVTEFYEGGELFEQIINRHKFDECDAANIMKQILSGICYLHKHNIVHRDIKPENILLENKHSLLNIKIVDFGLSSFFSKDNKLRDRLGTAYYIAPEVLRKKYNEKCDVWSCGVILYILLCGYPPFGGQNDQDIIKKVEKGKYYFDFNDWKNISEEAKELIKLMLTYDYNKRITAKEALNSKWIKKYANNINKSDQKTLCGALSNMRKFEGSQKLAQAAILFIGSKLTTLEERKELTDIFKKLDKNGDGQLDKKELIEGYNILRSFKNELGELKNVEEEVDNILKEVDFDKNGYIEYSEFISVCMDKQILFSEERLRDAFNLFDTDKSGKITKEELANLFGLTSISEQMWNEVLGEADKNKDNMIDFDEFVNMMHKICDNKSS

[6] = biological target: Plasmodium falciparum protein kinase 6 (PK6, PF3D7_1337100) (UniProt Q8IDW1); test: PfPK6 kinase inhibitors, biochemical, TCAMS library (AID 1159586); details: recombinant PfPK6, Kinase-Glo ATP depletion luminescence
Chain of Plasmodium falciparum protein kinase 6 (PK6, PF3D7_1337100) (Q8IDW1 1-305): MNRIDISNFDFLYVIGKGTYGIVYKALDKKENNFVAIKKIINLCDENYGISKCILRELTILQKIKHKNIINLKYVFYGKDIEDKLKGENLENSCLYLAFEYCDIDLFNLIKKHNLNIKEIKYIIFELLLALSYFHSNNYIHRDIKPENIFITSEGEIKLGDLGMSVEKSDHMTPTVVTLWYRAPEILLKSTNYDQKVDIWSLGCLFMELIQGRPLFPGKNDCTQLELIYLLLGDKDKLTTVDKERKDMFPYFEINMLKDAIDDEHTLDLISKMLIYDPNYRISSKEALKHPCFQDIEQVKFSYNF

[7] = biological target: Protein kinase 7 (PK7), Plasmodium falciparum 3D7 (PF3D7_0213400) (UniProt Q7YTF7); test: inhibition of Plasmodium PK7 catalytic activity – biochemical, TCAMS antimalarial set, Kinase-Glo luminescence (AID 1159587); details: recombinant PfPK7, Kinase-Glo ATP depletion luminescence
Chain of Protein kinase 7 (PK7), Plasmodium falciparum 3D7 (PF3D7_0213400) (Q7YTF7 1-343): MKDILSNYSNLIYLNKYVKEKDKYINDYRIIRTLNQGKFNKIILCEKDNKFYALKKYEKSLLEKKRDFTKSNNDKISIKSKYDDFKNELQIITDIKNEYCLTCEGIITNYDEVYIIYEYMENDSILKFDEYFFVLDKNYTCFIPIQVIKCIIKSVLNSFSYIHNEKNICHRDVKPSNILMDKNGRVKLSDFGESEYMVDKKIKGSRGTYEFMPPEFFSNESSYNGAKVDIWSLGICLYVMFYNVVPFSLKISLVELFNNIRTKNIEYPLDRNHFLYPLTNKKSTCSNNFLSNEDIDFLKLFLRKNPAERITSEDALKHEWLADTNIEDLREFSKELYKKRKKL

[8] = biological target: Calcium-dependent protein kinase 4 (Plasmodium falciparum (isolate 3D7)) (UniProt Q8IBS5); test: PfCDPK4 kinase inhibitors, biochemical, TCAMS library (AID 1159588; cut-off not given, nearly all actives have IC50 up to about 0.91 µM); details: recombinant PfCDPK4, Kinase-Glo ATP depletion luminescence
Chain of Calcium-dependent protein kinase 4 (Plasmodium falciparum (isolate 3D7)) (Q8IBS5 whole entry, looked up): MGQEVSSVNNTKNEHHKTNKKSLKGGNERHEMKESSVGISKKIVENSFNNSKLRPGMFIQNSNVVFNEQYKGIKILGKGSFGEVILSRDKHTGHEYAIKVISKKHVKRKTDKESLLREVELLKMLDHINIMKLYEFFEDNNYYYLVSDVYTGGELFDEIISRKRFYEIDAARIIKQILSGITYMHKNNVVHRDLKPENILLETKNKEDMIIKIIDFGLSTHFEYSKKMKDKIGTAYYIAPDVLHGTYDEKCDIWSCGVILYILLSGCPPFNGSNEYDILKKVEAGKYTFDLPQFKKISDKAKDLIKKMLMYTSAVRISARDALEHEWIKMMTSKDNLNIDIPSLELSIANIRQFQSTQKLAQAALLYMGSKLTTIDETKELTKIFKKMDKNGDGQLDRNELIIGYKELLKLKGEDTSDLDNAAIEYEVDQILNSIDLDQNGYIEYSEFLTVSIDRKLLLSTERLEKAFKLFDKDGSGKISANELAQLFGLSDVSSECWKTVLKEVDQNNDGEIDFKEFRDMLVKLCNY

CCCCCN1CCC(NS(=O)(=O)c2ccc(C(=O)Nc3cccc(C(F)(F)F)c3)cc2)C1 (stereo not given)
active: growth inhibition [4] 94%
inactive: growth inhibition [1] 0% | inhibition [2] 14% | inhibition [3] -9% | outcome [5] | outcome [6] | outcome [7] | outcome [8]

O=C(/C=C/c1ccc(Cl)c(Cl)c1)NCCCCCN1CCC(NC(=O)Nc2ccc(F)c(F)c2)CC1
active: growth inhibition [4] 99%
inactive: growth inhibition [1] 4% | inhibition [2] 24% | inhibition [3] 2% | outcome [5] | outcome [6] | outcome [7] | outcome [8]

Nc1c2ccccc2nc2cc(C(F)(F)F)ccc12
active: growth inhibition [4] 101%
inactive: growth inhibition [1] 49% | inhibition [2] 8% | inhibition [3] 1% | outcome [5] | outcome [6] | outcome [7] | outcome [8]

COc1ccc(CN(C)CCCOc2ccc(NC(=O)c3cccc4c(=O)c5cccc(F)c5[nH]c34)cc2)cc1OC
active: growth inhibition [1] 96% | growth inhibition [4] 100%
inactive: inhibition [2] 6% | inhibition [3] -3% | outcome [5] | outcome [6] | outcome [7] | outcome [8]

Oc1ccc(-c2nc3c(N4CCN(Cc5ccccc5)CC4)cccc3n2C2CCNCC2)cc1
active: growth inhibition [4] 85%
inactive: growth inhibition [1] 7% | inhibition [2] -1% | inhibition [3] 0% | outcome [5] | outcome [6] | outcome [7] | outcome [8]

O=C(CCCC(=O)Nc1ccc(C2=NCCN2)cc1)Nc1ccc(C2=NCCN2)cc1
inactive: inhibition [2] 3% | inhibition [3] 2% | outcome [5] | outcome [6] | outcome [7] | outcome [8]
active: growth inhibition [1] 81% | growth inhibition [4] 91%

CCOc1cc(Cc2cnc(N)nc2N)cc(OC)c1OC
active: growth inhibition [4] 90%
inactive: growth inhibition [1] 0% | inhibition [2] -3% | inhibition [3] -1% | outcome [5] | outcome [6] | outcome [7] | outcome [8]

Cc1cc(F)ccc1[C@H]1C[C@H](N2CCOCC2)CCN1C(=O)N(C)[C@@H](C)c1cc(C(F)(F)F)cc(C(F)(F)F)c1
inactive: inhibition [2] 4% | inhibition [3] 3% | outcome [5] | outcome [6] | outcome [7] | outcome [8]
active: growth inhibition [1] 99% | growth inhibition [4] 100%

CC(C)(C)c1nn(-c2ccccc2)c2[nH]c(=O)c(CNCc3ccccc3)cc12
active: growth inhibition [1] 91% | growth inhibition [4] 90%
inactive: inhibition [2] 5% | inhibition [3] 2% | outcome [5] | outcome [6] | outcome [7] | outcome [8]

O=C(Nc1ccc(Br)cc1)N(CCN1CCOCC1)CC(O)COCc1ccc(Cl)c(Cl)c1 (stereo not given)
inactive: inhibition [2] 16% | inhibition [3] -5% | outcome [5] | outcome [6] | outcome [7] | outcome [8]
active: growth inhibition [1] 52% | growth inhibition [4] 94%

O=C(O)Cc1ccc(-c2c[nH]c3ncc(-c4cccc5ncccc45)cc23)cc1
active: growth inhibition [4] 95%
inactive: growth inhibition [1] 0% | inhibition [2] 7% | inhibition [3] 1% | outcome [5] | outcome [6] | outcome [7] | outcome [8]

Clc1ccc(CNCC2CCN(CC3CCCCC3)CC2)cc1Cl
active: growth inhibition [4] 92%
inactive: growth inhibition [1] 6% | inhibition [2] 18% | inhibition [3] 4% | outcome [5] | outcome [6] | outcome [7] | outcome [8]

O=[N+]([O-])c1ccc(C(O)P(=O)(c2ccccc2)c2ccccc2)cc1 (stereo not given)
active: growth inhibition [4] 98%
inactive: growth inhibition [1] 1% | inhibition [2] 1% | inhibition [3] 0% | outcome [5] | outcome [6] | outcome [7] | outcome [8]

CN(C)CCNCc1nc(-c2ccc3c(Nc4ccc(Cl)cc4F)ccnc3c2)cs1
inactive: inhibition [2] -2% | inhibition [3] -9% | outcome [5] | outcome [6] | outcome [7] | outcome [8]
active: growth inhibition [1] 100% | growth inhibition [4] 101%

CCc1cc2c(cc1OCCN(C)C)N(C(=O)Nc1ccc(-c3ccncc3)c(Cl)c1)CC2
active: growth inhibition [4] 95%
inactive: growth inhibition [1] 7% | inhibition [2] 18% | inhibition [3] -1% | outcome [5] | outcome [6] | outcome [7] | outcome [8]

Fc1ccc2nccc(NN=Cc3ccccc3Cl)c2c1
inactive: growth inhibition [1] 39% | inhibition [2] 3% | inhibition [3] 0% | outcome [5] | outcome [6] | outcome [7] | outcome [8]
active: growth inhibition [4] 100%

CCn1c2c(c(=N)c3ccccc31)CCC2
active: growth inhibition [1] 61% | growth inhibition [4] 83%
inactive: inhibition [2] 11% | inhibition [3] 8% | outcome [5] | outcome [6] | outcome [7] | outcome [8]

CC(C)C[C@H](NC(=O)c1ccc(OCCN2CCOCC2)cc1)C(=O)N[C@H](/C=N/NC(=O)c1ccccc1)CCc1ccccc1
active: growth inhibition [1] 90% | growth inhibition [4] 98%
inactive: inhibition [2] 17% | inhibition [3] -3% | outcome [5] | outcome [6] | outcome [7] | outcome [8]

CCC(O)c1ccc(Br)cc1NC(=O)c1cccc(Cl)c1 (stereo not given)
inactive: inhibition [2] -3% | inhibition [3] -5% | outcome [5] | outcome [6] | outcome [7] | outcome [8]
active: growth inhibition [1] 52% | growth inhibition [4] 80%

CC(C)(C)N1CCC(N(Cc2ccc(-c3ccc(C(F)(F)F)cc3)cc2)C(=O)Cn2c(CCc3cccc(F)c3F)cc(=O)c3ccccc32)CC1
inactive: inhibition [3] 4% | outcome [5] | outcome [6] | outcome [7] | outcome [8]
active: growth inhibition [1] 97% | inhibition [2] 100% | growth inhibition [4] 100%

CN(C)CCOc1cc(NC(=O)Nc2cccc3c(-c4ccncc4)cccc23)ccc1I
inactive: growth inhibition [1] 28% | inhibition [2] 20% | inhibition [3] 0% | outcome [5] | outcome [6] | outcome [7] | outcome [8]
active: growth inhibition [4] 100%

COc1ccc2nc3cc(Cl)ccc3c(NCCN3CCN(C)CC3)c2c1
inactive: inhibition [2] 29% | inhibition [3] 2% | outcome [5] | outcome [6] | outcome [7] | outcome [8]
active: growth inhibition [1] 99% | growth inhibition [4] 100%

O=c1cc(NCCCNCc2cccc(Oc3ccccc3)c2)[nH]c2ccccc12
inactive: inhibition [2] -4% | inhibition [3] -1% | outcome [5] | outcome [6] | outcome [7] | outcome [8]
active: growth inhibition [1] 67% | growth inhibition [4] 93%

COc1ccc(CNc2ccnc3cc(OC)ccc23)cc1
inactive: inhibition [2] 7% | inhibition [3] -7% | outcome [5] | outcome [6] | outcome [7] | outcome [8]
active: growth inhibition [1] 74% | growth inhibition [4] 100%

Cc1cc(NN=Cc2ccc(Cl)cc2)c2cccc(C)c2n1
active: growth inhibition [4] 103%
inactive: growth inhibition [1] 47% | inhibition [2] -1% | inhibition [3] 2% | outcome [5] | outcome [6] | outcome [7] | outcome [8]

CCNc1cc(C(=O)N[C@@H](Cc2ccccc2)[C@H](O)CNCc2cccc(OC)c2C)cc(N2CCCCS2(=O)=O)c1
active: growth inhibition [1] 98% | growth inhibition [4] 97%
inactive: inhibition [2] 8% | inhibition [3] -1% | outcome [5] | outcome [6] | outcome [7] | outcome [8]

Cc1nc(-c2nc(NCCc3ccncc3)ncc2-c2ccsc2)sc1C
active: growth inhibition [1] 87% | growth inhibition [4] 92%
inactive: inhibition [2] 10% | inhibition [3] -1% | outcome [5] | outcome [6] | outcome [7] | outcome [8]

COc1ccc(NC(=O)[C@H](CC(C)C)Nc2cc(C)nc(NCCOc3ccccc3)n2)cc1
active: growth inhibition [1] 65% | growth inhibition [4] 100%
inactive: inhibition [2] -1% | inhibition [3] 4% | outcome [5] | outcome [6] | outcome [7] | outcome [8]

CN(C)CCNc1ncnc2c1[nH]c1ccc(Br)cc12
active: growth inhibition [4] 100%
inactive: growth inhibition [1] 7% | inhibition [2] 2% | inhibition [3] -2% | outcome [5] | outcome [6] | outcome [7] | outcome [8]

COc1ccc2nccc([C@@H](O)CN3CCC(NC(=O)C(c4cc5ccccc5o4)N4CCN(c5ccc(F)cc5)CC4)CC3)c2c1 (stereo not given in full)
active: growth inhibition [1] 98% | growth inhibition [4] 100%
inactive: inhibition [2] 15% | inhibition [3] -1% | outcome [5] | outcome [6] | outcome [7] | outcome [8]

COc1ccc(C(=O)CCC(=O)N(Cc2ccc(-c3ccc(CNCCc4ccc(S(C)(=O)=O)cc4)cn3)cc2)C2C[C@@H]3CC[C@H]2C3)cc1F (stereo not given in full)
active: growth inhibition [4] 97%
inactive: growth inhibition [1] 34% | inhibition [2] 5% | inhibition [3] 0% | outcome [5] | outcome [6] | outcome [7] | outcome [8]

CC(C)(C)NC(=O)c1ccc(Oc2ccc(OC(F)(F)F)cc2)c(NC(=O)C(C)(C)C)c1
active: growth inhibition [4] 89%
inactive: growth inhibition [1] 2% | inhibition [2] -11% | inhibition [3] 3% | outcome [5] | outcome [6] | outcome [7] | outcome [8]

CCCCc1ccc(NC(=O)Nc2ccc3c(c2)CCNCC3)cc1
inactive: growth inhibition [1] 43% | inhibition [2] 16% | inhibition [3] 0% | outcome [5] | outcome [6] | outcome [7] | outcome [8]
active: growth inhibition [4] 95%

CC12CCC(=O)N1C(C(=O)Nc1cccc(C(=O)Nc3cccc(C(F)(F)F)c3)c1)CS2 (stereo not given)
inactive: inhibition [2] 6% | inhibition [3] -3% | outcome [5] | outcome [6] | outcome [7] | outcome [8]
active: growth inhibition [1] 89% | growth inhibition [4] 92%

Cc1ccc(-c2ccn(Cc3cccc(OCc4ccccc4)c3)n2)cn1 (tested in a mixture with another compound)
inactive: inhibition [2] -4% | inhibition [3] 0% | outcome [5] | outcome [6] | outcome [7] | outcome [8]
active: growth inhibition [1] 64% | growth inhibition [4] 82%

CN(C)CCCOc1ccc(CN2CC[C@H](NC(=O)c3ccc(Cl)c(Cl)c3)C2)cc1Cl
active: inhibition [2] 65% | growth inhibition [4] 100%
inactive: growth inhibition [1] 35% | inhibition [3] 1% | outcome [5] | outcome [6] | outcome [7] | outcome [8]

COc1ccc2nc(-c3ccccc3)cc(NCCCNc3cc(-c4ccccc4)nc4ccc(OC)cc34)c2c1
active: growth inhibition [1] 99% | inhibition [2] 100% | growth inhibition [4] 99%
inactive: inhibition [3] 9% | outcome [5] | outcome [6] | outcome [7] | outcome [8]

Cc1nc2sccn2c1C(=O)NCCc1ccccc1Cl
active: growth inhibition [4] 96%
inactive: growth inhibition [1] 1% | inhibition [2] 6% | inhibition [3] 3% | outcome [5] | outcome [6] | outcome [7] | outcome [8]

COc1cccc(CN2CCC3(CC2)CN(C(=O)Nc2ccc(Cl)c(Cl)c2)C3)c1
active: growth inhibition [4] 97%
inactive: growth inhibition [1] 2% | inhibition [2] 29% | inhibition [3] 2% | outcome [5] | outcome [6] | outcome [7] | outcome [8]

CCCCCCn1c2c(c(=N)c3c1CCC3)CCCC2
active: growth inhibition [1] 76% | growth inhibition [4] 99%
inactive: inhibition [2] 31% | inhibition [3] 4% | outcome [5] | outcome [6] | outcome [7] | outcome [8]
